Assay outcomes deposited in PubChem by several laboratories.
Hsp70 activator – Hsp70 transcriptional activation, primary screen; HeLa Hsp70 promoter luciferase reporter, luminescence; scaled: vehicle 0, proteasome-inhibitor control 100%; activation, % at 10 µM; 200,000 tested, 0.04% active; AID 1203;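 active = activation above the mean across all tested compounds plus 3 SD, cutoff set per campaign, cut at about 5.5% in these data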;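 note: 100% = MG132 at 30 µM as the positive control and 0% = DMSO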
S1P4 agonist – activates the human S1P4 receptor; O95977; 220,000 tested, 0.35% active; activation, % at 4.98 µM; S1P4-expressing cell line, agonist reporter assay; in the data active = activation above about 11%;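 note: 0% = DMSO vehicle and 100% = reference agonist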
Target sequence (O95977 whole entry, looked up): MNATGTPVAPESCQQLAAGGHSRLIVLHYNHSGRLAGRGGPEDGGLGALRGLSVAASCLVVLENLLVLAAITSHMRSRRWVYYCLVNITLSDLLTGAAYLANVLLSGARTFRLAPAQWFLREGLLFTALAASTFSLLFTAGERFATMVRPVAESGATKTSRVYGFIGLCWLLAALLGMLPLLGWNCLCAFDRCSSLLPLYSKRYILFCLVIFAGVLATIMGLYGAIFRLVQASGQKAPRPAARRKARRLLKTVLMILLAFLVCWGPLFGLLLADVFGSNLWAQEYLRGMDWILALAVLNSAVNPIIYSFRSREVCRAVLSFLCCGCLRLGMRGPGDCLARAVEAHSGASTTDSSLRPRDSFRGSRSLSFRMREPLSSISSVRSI
S1P3 antagonist – S1P3 (human) receptor antagonism; Q99500; CHO S1P3 NFAT-BLA reporter, FRET fluorescence, antagonist mode; inhibition, % at 4.98 µM; 170,000 tested, 0.27% active; AID 485;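 active = inhibition above the plate cutoff, the mean inhibition of test wells on that plate plus 3 SD, cut at about 28% in these data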;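 note: cells challenged with S1P at its EC80 of 0.8 µM; blue over green emission ratio from cleaved BLA substrate after 4 h stimulation; 0% = S1P-stimulated wells and 100% = unstimulated DMSO-only wells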
AI-2 QS mod – modulators of Vibrio harveyi AI-2 quorum sensing system; activity change, % at 7.5 µM; Vibrio harveyi JMH597 AI-2 luminescence/OD600 ratio, 9 h; hits give low values; strain lacks LuxN and CqsS sensors; 0 = neutral-control median; AID 2094; 300,000 tested, 0.4% active; in the data active = activity change below about -75%, passing the limit was not always enough;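 note: luminescence divided by OD600 gain over 9 h not by final OD600 alone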
S1P4 antag – antagonists of human S1P4 receptor | inhibition, % at 4.98 µM | O95977 | AID 1510 | 220,000 tested, 0.26% active | S1P4-expressing cells, antagonist mode, reporter read-out; in the data active = inhibition above about 29%;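 note: 0% = wells stimulated with agonist and 100% = vehicle wells without agonist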
* = called active by the depositor. Rows were chosen to be rich in hits. Some 0.97% of all compounds tested hit in one or more screens of this group.

What do the screens show for `O=C(CCC(=O)Nc1ccc(F)cc1)N/N=C/c1ccc(O)cc1O`?
Hsp70 activator: 0; S1P4 agonist: 2; S1P3 antagonist: 10; AI-2 QS mod: 7; S1P4 antag: -25

Results for Cc1cc(C(=O)COC(=O)COc2ccc(C#N)cc2)c(C)n1C1CC1 ?
AI-2 QS mod: 5

What do the screens show for `CCOC(=O)c1c(S(=O)(=O)Nc2ccc(F)cc2Cl)c(C)n(C)c1C`?
AI-2 QS mod: 17

What do the screens show for `Cc1nn(CC2CC2)c(=O)n1-c1ccccc1`?
Hsp70 activator: 1; S1P4 agonist: 1; S1P3 antagonist: 6; AI-2 QS mod: 2; S1P4 antag: -4

Results for Cc1cc(C)c(NC(=O)CN2CCN(C)CC2)c(C)c1 ?
S1P3 antagonist: 79*; AI-2 QS mod: 27

What do the screens show for `CCCCOC(=O)c1[nH]c2c(c1C)C(=O)CC(c1cc(OC)c(OC)c(OC)c1)C2` (stereo not drawn)?
Hsp70 activator: 0; S1P4 agonist: 2; S1P3 antagonist: 52*; AI-2 QS mod: 29; S1P4 antag: -5

How did Cc1nc(N)nc(N)c1/C=C/C(C)(C)c1ccc(Cl)cc1 do in these assays?
Hsp70 activator: 0; S1P4 agonist: 0; S1P3 antagonist: -11; AI-2 QS mod: -89*; S1P4 antag: -7

How did COC(=O)c1cc(=O)n(CCc2ccccc2F)c(=Nc2ccc(F)c(Cl)c2)s1 do in these assays?
Hsp70 activator: 0; S1P4 agonist: 0; AI-2 QS mod: 13; S1P4 antag: -19

What do the screens show for `O=C(O)c1ccc(N/N=C/c2ccc(F)c(F)c2)cc1`?
Hsp70 activator: 0; S1P4 agonist: 2; S1P3 antagonist: -11; AI-2 QS mod: -94*; S1P4 antag: -2

Results for Cc1c(Cl)ccc2sc(NC(=O)CN3C(=O)c4ccccc4C3=O)nc12 ?
Hsp70 activator: 0; S1P4 agonist: 1; S1P3 antagonist: -4; AI-2 QS mod: -95*; S1P4 antag: 0

What do the screens show for `COCCNC(=S)Nc1ccc(Cl)c(Cl)c1`?
Hsp70 activator: 0; S1P4 agonist: -1; S1P3 antagonist: 12; AI-2 QS mod: 8; S1P4 antag: 5

Results for COC(=O)C1=C(C(=O)OC)[C@@H]2Nc3ccccc3[C@@]23C[C@@H](C(=O)OC)N(C(=O)c2ccco2)C3=N1 ?
AI-2 QS mod: 20

Results for O=C(N/N=C/c1ccc([N+](=O)[O-])o1)c1ccc(O)cc1 ?
Hsp70 activator: 0; S1P4 agonist: -1; S1P3 antagonist: -19; AI-2 QS mod: -128*; S1P4 antag: 10

What do the screens show for `Cc1cc(Br)c2c(c1)C1(OCCO1)C(=O)N2`?
AI-2 QS mod: 25

How did S=c1nc[nH]c2nc[nH]c12 do in these assays?
AI-2 QS mod: -154*

How did Oc1ccc(Cl)cc1Cc1cc(Cl)ccc1O do in these assays?
Hsp70 activator: 0; S1P4 agonist: 0; S1P3 antagonist: -3; AI-2 QS mod: -112*; S1P4 antag: -7

What do the screens show for `O=C(NNC(=O)c1cnccn1)c1ccc(Cl)c(Cl)c1`?
AI-2 QS mod: -288*

How did CC(C)C(NC(=O)c1ccc(C(C)(C)C)cc1)C(=O)NCC1(N(C)C)CCCCC1 (stereo not drawn) do in these assays?
AI-2 QS mod: 46

How did c1ccc(-c2cn3nc(-c4ccccc4)c(-c4ccccc4)nc3n2)cc1 do in these assays?
Hsp70 activator: 0; S1P4 agonist: 2; AI-2 QS mod: 16; S1P4 antag: -10

What do the screens show for `O=C(CCSc1ccc(Br)cc1)c1ccc(O)cc1`?
AI-2 QS mod: -77*

What do the screens show for `O=C(O)c1ccc(N/N=C/C2=Cc3ccccc3OC2)cc1`?
S1P4 agonist: 1; S1P3 antagonist: -26; AI-2 QS mod: -91*; S1P4 antag: 2

What do the screens show for `CSc1ccc(CN2CCC(CO)(CCOc3ccccc3)CC2)cc1`?
AI-2 QS mod: 9

What do the screens show for `Cc1cccc(NC(=O)C2CC2c2ccccc2)c1C` (stereo not drawn)?
AI-2 QS mod: 15

What do the screens show for `O=C(Nc1ccc(Cl)c(Cl)c1)O/N=C/c1ccncc1`?
Hsp70 activator: 0; S1P4 agonist: 1; S1P3 antagonist: 23; AI-2 QS mod: -88*; S1P4 antag: -12

What do the screens show for `O=C(CNS(=O)(=O)c1ccc(F)cc1)Nc1ccc(C(F)(F)F)cc1`?
Hsp70 activator: 0; S1P4 agonist: -1; AI-2 QS mod: -69; S1P4 antag: 7

What do the screens show for `Cc1ccc(CSc2nc3ccncc3[nH]2)cc1`?
Hsp70 activator: -1; S1P4 agonist: 1; AI-2 QS mod: -77*; S1P4 antag: -14

What do the screens show for `CN(c1nnc(N)s1)C1CCCCC1`?
Hsp70 activator: 0; S1P4 agonist: 1; S1P3 antagonist: 95*; AI-2 QS mod: 1; S1P4 antag: -3

Results for O=C(/C=C/c1ccccc1)c1ccccc1 ?
Hsp70 activator: 0; S1P4 agonist: 3; S1P3 antagonist: 2; AI-2 QS mod: 6; S1P4 antag: -8

Results for O=C(O)c1ccc(N/N=C/C(Br)=C/c2ccccc2)cc1 ?
S1P4 agonist: 1; S1P3 antagonist: -4; AI-2 QS mod: -94*; S1P4 antag: -16

What do the screens show for `Cc1ccc(NC2CCCN(C(=O)c3cccc4nccnc34)C2)cc1C` (stereo not drawn)?
AI-2 QS mod: -1

Results for COc1ccc(CSc2nnc3[nH]c(=O)cc(N)n23)cc1 ?
Hsp70 activator: 0; S1P4 agonist: -1; S1P3 antagonist: -9; AI-2 QS mod: -80*; S1P4 antag: -16

What do the screens show for `CCc1ccc(OCCNC(=O)c2cccs2)cc1`?
Hsp70 activator: 0; S1P4 agonist: 1; AI-2 QS mod: -79*; S1P4 antag: -18

Results for O=C(COc1coc(CN2CCN(Cc3ccccc3)CC2)cc1=O)Nc1ccccc1 ?
AI-2 QS mod: -3

What do the screens show for `CN1CCN(c2nc(-c3ccccc3)c3cc(Cl)ccc3n2)CC1`?
Hsp70 activator: 0; S1P4 agonist: 9; S1P3 antagonist: -17; AI-2 QS mod: 26; S1P4 antag: -18

How did Cn1c2c(c(=O)n(C)c1=O)[C@@]1(C(=O)Nc3ccccc31)C(C#N)=C(N)O2 do in these assays?
Hsp70 activator: 0; S1P4 agonist: -1; S1P3 antagonist: -9; AI-2 QS mod: -92*; S1P4 antag: 9

How did Cn1c(=O)c2ncn(CC(=O)N=Nc3c(O)[nH]c4ccccc34)c2n(C)c1=O do in these assays?
Hsp70 activator: 0; S1P4 agonist: 0; S1P3 antagonist: 0; AI-2 QS mod: 29; S1P4 antag: -20

Results for O=C(N/N=C/c1ccccc1)c1ccco1 ?
S1P4 agonist: 2; S1P3 antagonist: 4; AI-2 QS mod: 7; S1P4 antag: -11

What do the screens show for `O=C(O)c1ccc(N/N=C/c2cccc(F)c2)cc1`?
Hsp70 activator: 0; S1P4 agonist: -1; S1P3 antagonist: -5; AI-2 QS mod: -79*; S1P4 antag: -23

Results for CCC(C(=O)OCC(=O)Nc1ccc(SC(F)F)cc1)c1ccccc1 (stereo not drawn) ?
Hsp70 activator: 0; S1P4 agonist: 0; S1P3 antagonist: -24; AI-2 QS mod: -89*; S1P4 antag: 19

Results for CN(C)c1ccc(O)c2c1CC1CC3[C@@H](N(C)C)C(=O)C(C(N)=O)=C(O)[C@]3(O)C(=O)C1=C2O (stereo partly drawn) ?
Hsp70 activator: 0; S1P4 agonist: 2; S1P3 antagonist: -18; AI-2 QS mod: -87*; S1P4 antag: -13

How did CC(=O)Nc1ccc(NC(=O)N(c2ccccc2)c2ccccc2)cc1 do in these assays?
AI-2 QS mod: 13
